# Autophagy mod = autophagy modulation, high-content screen. hit rate 0.98% among 190,000. MEF GFP-LC3 puncta imaging; test concentration mostly 10 µM. AID 463193. calls only at 10 µM (by protocol);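 active = percentage of spot-positive cells more than 3 SD above its plate mean, without a fluorescence outlier flag or 80% toxicity; inconclusive = no clear call, values can overlap the other calls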;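 also: spot-positive cell cutoff set from DMSO-treated cells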
# Lmaj promast = Leishmania major promastigote growth inhibition | hit rate 9% among 200,000 | inhibition, % at 10 µM | Leishmania major promastigotes, resazurin fluorescence viability; in the data active = inhibition above about 50%;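 also: promastigotes grown with compound for 44 hours at 28 °C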
# Ins promoter up = MIN6 insulin promoter up-regulation. MIN6 insulin promoter-GFP reporter, high-content imaging; hits give high values. z-score at 5 µM. hit rate 0.3% among 190,000. AID 1625;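 active = z-score above 3 at 5 µM with at least 500 cells counted in the well; inconclusive = wells under 500 cells, flagged as cytotoxic or low count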
# WT yeast gro inh = growth inhibition of WT yeast, mitochondrial fusion screen; inhibition, % at 10 µM; hit rate 2.1% among 190,000; mitochondrial fusion phenotypic screen, WT strain; AID 1362; in the data active = inhibition above about 58%; tested in S. cerevisiae
# Insulin prom inh = TRM-6 insulin promoter activity inhibition; inhibition, % at 2 µM; hit rate 0.9% among 130,000; TRM-6 cells (human fetal islet line), insulin promoter-eGFP reporter, imaging; reporter expression induced with tamoxifen; AID 1273;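 active = inhibition above the mean plus 3 SD, with well images judged a real hit on visual review, cut at about 60% in these data, passing the limit was not always enough; inconclusive = inhibition over the cutoff but images rejected on review; inactive = inhibition not above the cutoff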
# * marks the source's active call; other numbers are inactive results; i = inactive; ? = inconclusive; . = no result shown; + = active, no number. Compounds with a hit are over-represented: about 11% of the library has one in this group of screens.
SMILES,Autophagy mod,Lmaj promast,Ins promoter up,WT yeast gro inh,Insulin prom inh
CC(=O)c1cc(CN2CCN(CCC(C)C)C(CCO)C2)cs1 (stereo not drawn),.,.,0.02,.,.
CC(=O)c1ccc(OCC(O)CN2C(C)CCCC2C)cc1 (stereo not drawn),i,71.9*,-0.83,14.4,.
Cc1ccc(NC(=O)C[n+]2cc(-c3ccccc3)n3c2CCC3)cc1,.,.,-0.01,.,.
CCN1CCN(Cc2cc(=O)oc3cc4c(cc23)CCC4)CC1,i,8.0,0.01,8.8,.
O=C(NCCCc1ccccc1)Nc1cccc(Cl)c1,i,6.0,0.25,76.9*,.
Cc1cc(C)nc(NC(=O)C2c3ccccc3Oc3ccccc32)n1,i,-3.3,0,4.0,-28.6
Cc1c(C(=O)OCC(=O)Nc2c(C)n(C)n(-c3ccccc3)c2=O)oc2ccccc12,i,-4.5,.,-10.9,.
CC1CN(Cc2nc3c(c(=O)n(C)c(=O)n3C)n2Cc2ccc(Cl)cc2)CC(C)O1 (stereo not drawn),.,.,.,16.3,.
COCCNC(=O)CN(Cc1cccs1)C(=O)CCC(=O)Nc1nccs1,i,-3.1,-0.79,-1.2,38.5
CC(C)(C)C1CCC(C(=O)OCC(=O)N2CCN(C(=O)c3ccco3)CC2)CC1 (stereo not drawn),i,3.2,0.03,31.5,.
Cc1coc(C)c1C(=O)CC1(O)C(=O)Nc2cc(Cl)cc(Cl)c21 (stereo not drawn),i,19.4,0.01,67.0*,.
Cc1cccc(-n2c(N)c(-c3nc4ccccc4n3C)c3nc4ccccc4nc32)c1,+,49.8,0.22,50.8,-54.8
CC1=CCC(C(=O)O)(C(=O)N/N=C/c2cccs2)C(c2ccc([N+](=O)[O-])cc2)C1 (stereo not drawn),i,-7.2,-0.43,69.5*,-14.3
COc1ccc(NC(=O)c2ccccc2-c2ccc(C(F)(F)F)cc2)cc1S(=O)(=O)N1CCOCC1,i,-0.6,-0.38,0.6,-38.5
CCC(CC)C(=O)c1c[nH]c(C(=O)N2CCN(c3ccc(OC)cc3)CC2)c1,i,-5.8,-0.93,-17.2,-93.8
O=C(Cc1ccc(-n2cccc2)cc1)NCc1cccs1,i,-1.7,-0.1,-7.6,-185.7
Cc1ccc(-n2nnnc2SCC(=O)N2CCc3ccccc3C2)c(C)c1,i,-4.0,0.43,60.8*,15.2
Nc1nc(N)nc(-c2ccc(Cl)cc2)n1,i,1.1,0.13,9.1,-28.6
CCOC(CCn1c(SCC(=O)Nc2cc(C)on2)nc2ccccc2c1=O)OCC,i,2.5,-0.34,-8.0,.
O=C(Cn1cnc([N+](=O)[O-])n1)N/N=C/c1cccc2ccccc12,i,90.7*,-0.17,-19.6,.
CCC(=O)c1ccc(OCC(O)CN2CCN(C(c3ccccc3)c3ccccc3)CC2)cc1 (stereo not drawn),i,59.9*,.,18.2,-14.3
Cc1ccc(-c2onc3ccc(C4OCCO4)cc23)cc1,i,2.2,-0.06,-12.2,40.7
CCCCCCCCCCC(=O)NNC(=O)c1c(O)c2ccccc2n(CC)c1=O,i,6.7,-0.06,-9.0,11.1
Cc1ccsc1C(=O)OCc1csc(-c2ccccc2)n1,i,5.0,.,67.0*,27.3
O=[N+]([O-])c1ccccc1S(=O)(=O)NCCC1=CCCCC1,i,-0.3,-0.41,71.0*,-65.7
SMILES,Autophagy mod,Lmaj promast,Ins promoter up,WT yeast gro inh,Insulin prom inh
N/C(=N\OC(=O)C12CC3CC(CC(C3)C1)C2)c1ccccc1,i,13.5,0.29,86.6*,-22.6
CCCn1c(SCC(=O)N2CCCc3ccccc32)nc2c1c(=O)n(C)c(=O)n2C,i,2.2,1.21,.,51.6
COCCNC(=O)/C(C#N)=C/c1cccc(NC(=O)c2ccccc2Cl)c1,i,29.7,0.54,-9.6,.
CCc1nnc(NS(=O)(=O)c2ccc(NC(=S)NC(=O)c3ccc(OC)cc3)cc2)s1,i,55.0*,2.12,6.4,13.9
c1sc2[n+](c1C13CC4CC(CC(C4)C1)C3)CCS2,i,-2.6,-1.17,-5.7,-76.9
CC(C)C(NS(=O)(=O)c1cccc2nsnc12)C(=O)NCc1ccc2c(c1)OCO2 (stereo not drawn),i,100.0*,0.05,-7.4,.
CCCCCCCCn1c2c(c(=N)c3ccccc31)CCC2,i,100.4*,?,68.9,-61.9
COc1ccc(-n2ccnc2SCC(=O)NC2CCCC2)c(OC)c1,i,-1.5,-0.04,-9.3,.
COc1ccc(OCC(=O)Nc2ccc3c(c2)nc(CCN2CCOCC2)n3C)cc1,i,52.1*,0.06,23.2,.
Cc1nn(-c2ccccc2)c(N)c1N=Nc1ccc(Cl)cc1,i,13.7,-0.12,81.2*,.
COc1ccc(/C=C/C(=O)OCC(=O)NC(=O)NC(C)(C)C)cc1,i,8.5,-0.87,4.5,-33.3
Cc1ccc(-n2c(O)c(C=NCc3ccccn3)c3ccccc3c2=O)cc1C,i,70.8*,-0.17,-1.9,-24.1
Cc1ccccc1C(=O)c1c[nH]c(C(=O)NCCc2ccccn2)c1,i,-7.7,0.09,-14.4,.
CCCc1cc2c(-c3ccccc3)cc(=O)oc2cc1OCc1ccc(C(=O)O)o1,i,-3.2,-0.56,-5.7,5.9
CC1CN(c2ccc(Cl)cc2[N+](=O)[O-])CCN1S(C)(=O)=O (stereo not drawn),i,0.9,0,2.0,20.0
O=C(NCC1CCCN(Cc2cccc(OCCO)c2)C1)c1ccc(F)cc1 (stereo not drawn),i,-1.4,-1.04,-5.7,.
O=C(COC(=O)CC12CC3CC(CC(C3)C1)C2)Nc1ncc(Cl)cc1Cl,i,5.7,-0.77,42.1,100.0*
Cc1ccc(SCC(=O)Nc2ccc(N3CCN(C)CC3)c(F)c2)c(C)c1,i,100.1*,1.29,11.9,.
Cc1[nH]c2ccc(F)cc2c1CCN(Cc1cccnc1)C(=S)Nc1cccc(F)c1,i,100.3*,-1,14.4,-88.9
O=C1CC(c2ccccc2Cl)=NN(c2ncnc3ccccc23)C1=O,i,83.0*,-0.4,-17.1,.
O=C(Nc1nc2ccccc2[nH]1)C1CCCO1 (stereo not drawn),i,-4.5,0,-0.1,.
CCc1ccc(N(C(=O)c2csnn2)C(C(=O)NC(C)(C)C)c2cccnc2)cc1 (stereo not drawn),i,-0.5,.,-2.5,4.3
Cc1nonc1C(=O)N/N=C/c1cccc(O)c1,i,-6.4,.,10.6,.
CCN1CCN(CC(O)COCc2ccccc2)CC1 (stereo not drawn),i,-2.7,0.96,20.9,.
Cc1ccccc1-c1ncc(CN2CCN(C3CCCCC3)C(CCO)C2)cn1 (stereo not drawn),i,56.0*,.,-11.9,-25.0
COc1cccc(-c2nnc(SC(C(=O)c3c[nH]c4ccccc34)c3ccccc3)n2C)c1 (stereo not drawn),i,98.1*,-0.18,4.3,-13.5
CCc1cc2c(CN3CCN(CCO)CC3)cc(=O)oc2cc1O,i,4.5,3.59*,11.3,-300.0
COC(=O)c1ccc(/C=C(\C#N)C(=O)NC(C)c2ccccc2)cc1 (stereo not drawn),?,98.8*,-0.15,40.0,.
CC(C)(C)NC(=O)C(c1ccc(F)cc1)N(CCc1ccccc1)C(=O)c1ccn[nH]1 (stereo not drawn),i,14.2,.,4.2,.
CCOc1ccc(NS(=O)(=O)c2cc(OCC(N)=O)c(C)cc2Cl)cc1,i,9.8,-0.29,-21.2,-35.7
